# Results reported in PubChem BioAssay (EPA / NIEHS).
# The source made the active and inactive calls. The calls were made as follows: active = hit-call score of the fitted dose curve at least 0.9, where 1 is the maximum; inactive = score below 0.9.
# What was measured:
# Conditions in all cases: mRNA level, 48 h; actives raise or lower the signal
# [1] = read-out: catalase (CAT), CAT (gene 847); assay: LTEA_HepaRG_CAT: Life Technologies and Expression Analysis (LTEA) Assay for catalase (CAT) using HepaRG (AID 2283452);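 as to AC50: TaqMan qRT-PCR signal normalized to ACTB GAPDH and POLR2A housekeeping genes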
# Method in brief: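 Differentiated HepaRG cells in serum-free induction medium were dosed 48 h in duplicate, eight half-log concentrations from 100 uM in 0.5% DMSO. Transcript measured by TaqMan qRT-PCR, normalised to ACTB/GAPDH/POLR2A, fitted bidirectionally against DMSO.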
# [2] = read-out: flavin-containing dimethylaniline monooxygenases 3 (FMO3), FMO3 (gene 2328); assay: LTEA_HepaRG_FMO3: Life Technologies and Expression Analysis (LTEA) Assay for flavin-containing dimethylaniline monooxygenases 3 (FMO3) using HepaRG (AID 2283453)
# Method in brief: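 Differentiated HepaRG cells in serum-free induction medium, exposed 48 h in duplicate to 8 half-log concentrations up to 100 uM in 0.5% DMSO. FMO3 mRNA by qRT-PCR, normalized to ACTB, GAPDH, POLR2A; bidirectional fit vs DMSO.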
# [3] = read-out: Cytochrome P450 (CYP1A1), CYP1A1 (gene 1543); assay: LTEA_HepaRG_CYP1A1: Life Technologies and Expression Analysis (LTEA) Assay for Cytochrome P450 (CYP1A1) using HepaRG (AID 2283454)
# Method in brief: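 Differentiated human HepaRG cells, after 48 h plating, exposed in duplicate for 48 h in serum-free induction medium to 8 half-log concentrations up to 100 uM in 0.5% DMSO. CYP1A1 mRNA by qRT-PCR, normalized to ACTB/GAPDH/POLR2A; bidirectional fit versus DMSO.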
# [4] = read-out: CFLAR gene, CFLAR (gene 8837); assay: LTEA_HepaRG_CFLAR: Life Technologies and Expression Analysis (LTEA) Assay for CFLAR gene using HepaRG (AID 2283455)
# Method in brief: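 HepaRG cells were plated for 48 h, switched to serum-free induction medium, then exposed in duplicate for 48 h to 8 concentrations (top 100 uM, half-log steps, 0.5% DMSO). CFLAR mRNA was measured by qRT-PCR, normalized to ACTB, GAPDH and POLR2A.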
# [5] = read-out: Forkhead box O1 (FOXO1), FOXO1 (gene 2308); assay: LTEA_HepaRG_FOXO1: Life Technologies and Expression Analysis (LTEA) Assay for Forkhead box O1 (FOXO1) using HepaRG (AID 2283456)
# Method in brief: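 Differentiated human HepaRG cells in serum-free induction medium were exposed in duplicate for 48 h to eight half-log concentrations (top 100 uM, 0.5% DMSO). FOXO1 mRNA was measured by TaqMan qRT-PCR, normalised to ACTB, GAPDH and POLR2A, and fitted bidirectionally against DMSO.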
# [6] = read-out: growth arrest and DNA damage 45 (GADD45A), GADD45A (gene 1647); assay: LTEA_HepaRG_GADD45A: Life Technologies and Expression Analysis (LTEA) Assay for growth arrest and DNA damage 45 (GADD45A) using HepaRG (AID 2283458)
# Method in brief: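 Cells plated and cultured 48 h, switched to serum-free induction medium, then dosed for 48 h (100 uM top, half-log dilutions, 0.5% DMSO). RNA was isolated and transcript measured by Fluidigm qRT-PCR.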
# [7] = read-out: Forkhead box O3 (FOXO3), FOXO3 (gene 2309); assay: LTEA_HepaRG_FOXO3: Life Technologies and Expression Analysis (LTEA) Assay for Forkhead box O3 (FOXO3) using HepaRG (AID 2283459)
# Method in brief: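 Differentiated human HepaRG cells in serum-free induction medium were exposed in duplicate for 48 h to eight half-log concentrations up to 100 uM in 0.5% DMSO. FOXO3 mRNA was quantified by qRT-PCR, normalized to ACTB, GAPDH and POLR2A, with bidirectional fitting versus DMSO.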
# [8] = read-out: ABC Transporter (ABCB1), ABCB1 (gene 5243); assay: LTEA_HepaRG_ABCB1: Life Technologies and Expression Analysis (LTEA) Assay for ABC Transporter (ABCB1) using HepaRG (AID 2283460)
# Method in brief: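 Differentiated human HepaRG cells, plated 48 h then switched to serum-free induction medium, were exposed in duplicate to eight half-log concentrations up to 100 uM in 0.5% DMSO for 48 h. ABCB1 mRNA was measured by TaqMan qRT-PCR, normalized to ACTB/GAPDH/POLR2A.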
smiles,measurement,setting,value
CNCc1cc(F)ccc1Oc1ccc(Cl)c(Cl)c1,AC50,[1],82.8 µM (active)
same,AC50,[2],93.3 µM (active)
same,outcome,[3],inactive
same,AC50,[4],12.1 µM (active)
same,outcome,[5],inactive
same,outcome,[6],inactive
same,outcome,[7],inactive
same,outcome,[8],inactive
CC(C)(C)c1cc(O)c(C(C)(C)C)cc1O,AC50,[1],78.8 µM (active)
same,AC50,[2],78.1 µM (active)
same,AC50,[4],77.4 µM (active)
same,AC50,[5],77.7 µM (active)
same,AC50,[6],50 µM (active)
same,outcome,[7],inactive
same,AC50,[8],90.3 µM (active)
CCCCCCCCCCCCCCCC,outcome,[1],inactive
same,outcome,[2],inactive
same,AC50,[3],50 µM (active)
same,outcome,[4],inactive
same,outcome,[5],inactive
same,outcome,[6],inactive
same,outcome,[7],inactive
same,outcome,[8],inactive
Cc1ccccc1Cl,outcome,[1],inactive
same,outcome,[2],inactive
same,AC50,[3],50 µM (active)
same,outcome,[4],inactive
same,outcome,[5],inactive
same,outcome,[6],inactive
same,outcome,[7],inactive
same,outcome,[8],inactive
NC(=O)Cn1c(=O)cc(CCN2CCN(c3nccc4sccc34)CC2)c2ccc(F)cc21,outcome,[1],inactive
same,outcome,[2],inactive
same,AC50,[3],10.1 µM (active)
same,outcome,[4],inactive
same,AC50,[5],50 µM (active)
same,outcome,[7],inactive
same,AC50,[8],36.6 µM (active)
CCNc1cccc(C)c1,outcome,[1],inactive
same,outcome,[2],inactive
same,AC50,[3],50 µM (active)
same,outcome,[4],inactive
same,outcome,[5],inactive
same,outcome,[6],inactive
same,outcome,[7],inactive
same,outcome,[8],inactive
COC(=O)c1ccc(O)cc1,outcome,[1],inactive
same,outcome,[2],inactive
same,outcome,[3],inactive
same,outcome,[4],inactive
same,outcome,[5],inactive
same,outcome,[6],inactive
same,outcome,[7],inactive
same,outcome,[8],inactive
COCCOC[C@H](CC1(C(=O)NC2CCC(C(=O)O)CC2)CCCC1)C(=O)Oc1ccc2c(c1)CCC2 (stereo partly drawn),outcome,[1],inactive
same,outcome,[2],inactive
same,outcome,[3],inactive
same,outcome,[4],inactive
same,outcome,[5],inactive
same,outcome,[7],inactive
same,outcome,[8],inactive
COCCOCCOC,outcome,[1],inactive
same,outcome,[2],inactive
same,AC50,[3],1.22 µM (active)
same,AC50,[4],0.253 µM (active)
same,AC50,[5],2.22 µM (active)
same,AC50,[6],0.998 µM (active)
same,AC50,[7],9.92 µM (active)
same,AC50,[8],2.83 µM (active)
NS(=O)(=O)c1cc2c(cc1Cl)NCNS2(=O)=O,outcome,[1],inactive
same,outcome,[2],inactive
same,outcome,[3],inactive
same,outcome,[4],inactive
same,outcome,[5],inactive
same,outcome,[7],inactive
same,outcome,[8],inactive
CC(=O)OCCOCCOCCOC(C)=O,outcome,[1],inactive
same,outcome,[2],inactive
same,outcome,[3],inactive
same,outcome,[4],inactive
same,outcome,[5],inactive
same,outcome,[7],inactive
same,outcome,[8],inactive
NCCO,outcome,[1],inactive
same,outcome,[2],inactive
same,AC50,[3],50 µM (active)
same,outcome,[4],inactive
same,outcome,[5],inactive
same,outcome,[6],inactive
same,outcome,[7],inactive
same,outcome,[8],inactive
CC(=O)Oc1ccccc1C(=O)O,outcome,[1],inactive
same,outcome,[2],inactive
same,AC50,[3],50 µM (active)
same,outcome,[4],inactive
same,outcome,[5],inactive
same,outcome,[7],inactive
same,outcome,[8],inactive
CCCCCC(=O)O,outcome,[1],inactive
same,outcome,[2],inactive
same,AC50,[3],70 µM (active)
same,outcome,[4],inactive
same,outcome,[5],inactive
same,outcome,[7],inactive
same,outcome,[8],inactive
Cc1oc(-c2ccccc2)nc1CCOc1cccc2c1ccn2CCC(=O)O,AC50,[1],88.3 µM (active)
same,AC50,[2],76.7 µM (active)
same,outcome,[3],inactive
same,AC50,[4],10.7 µM (active)
same,AC50,[5],85.6 µM (active)
same,outcome,[7],inactive
same,AC50,[8],81.3 µM (active)
COc1cc(S(=O)(=O)O)c(C)cc1N=Nc1c(O)ccc2cc(S(=O)(=O)O)ccc12,outcome,[1],inactive
same,outcome,[2],inactive
same,outcome,[4],inactive
same,outcome,[5],inactive
same,outcome,[6],inactive
same,outcome,[7],inactive
same,outcome,[8],inactive
Nc1ccc(S(=O)(=O)c2ccc(N)cc2)cc1,outcome,[1],inactive
same,outcome,[2],inactive
same,outcome,[3],inactive
same,outcome,[4],inactive
same,outcome,[5],inactive
same,outcome,[7],inactive
same,outcome,[8],inactive
Nc1ccc2c(c1)C(=O)c1ccccc1C2=O,AC50,[1],1.57 µM (active)
same,AC50,[2],12 µM (active)
same,AC50,[3],6.31 µM (active)
same,AC50,[4],3.31 µM (active)
same,outcome,[5],inactive
same,AC50,[7],3 µM (active)
same,outcome,[8],inactive
CCCCCCCC=O,AC50,[1],1.44 µM (active)
same,outcome,[2],inactive
same,AC50,[3],50 µM (active)
same,outcome,[4],inactive
same,outcome,[5],inactive
same,outcome,[7],inactive
same,outcome,[8],inactive
CCCCCCCCCCO,outcome,[1],inactive
same,outcome,[2],inactive
same,outcome,[3],inactive
same,outcome,[4],inactive
same,outcome,[5],inactive
same,outcome,[6],inactive
same,outcome,[7],inactive
same,outcome,[8],inactive
CCCCN(CCCC)CCCC,outcome,[1],inactive
same,outcome,[2],inactive
same,outcome,[3],inactive
same,outcome,[4],inactive
same,outcome,[5],inactive
same,outcome,[7],inactive
same,outcome,[8],inactive
Cc1ccc(C)c(C)c1,outcome,[1],inactive
same,outcome,[2],inactive
same,outcome,[3],inactive
same,outcome,[4],inactive
same,outcome,[5],inactive
same,outcome,[6],inactive
same,outcome,[7],inactive
same,outcome,[8],inactive
CC(=O)OC/C=C(\C)CCC=C(C)C,outcome,[1],inactive
same,outcome,[2],inactive
same,outcome,[3],inactive
same,outcome,[4],inactive
same,outcome,[5],inactive
same,outcome,[7],inactive
same,outcome,[8],inactive
CC(C)c1ccc(C(=O)N=C(N)N)cc1S(C)(=O)=O,outcome,[1],inactive
same,outcome,[2],inactive
same,AC50,[3],0.6 µM (active)
same,AC50,[4],0.361 µM (active)
same,AC50,[5],0.498 µM (active)
same,AC50,[6],0.676 µM (active)
same,AC50,[7],0.264 µM (active)
same,AC50,[8],8.32 µM (active)
